# D1 antagonist – human D1 dopamine receptor antagonism. P21728. HEK293 TREx D1 cells, calcium flux, dopamine EC80; stronger effect = lower value. activity change, negative = inhibition, % at 10 µM. 360,000 compounds, 3.2% hits. AID 504652; in the data active = activity change below about -30%; also: % is scaled to controls: 0 for no effect and ±100 for the full control effect
#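 Kinetic fluorescence of a calcium dye serves as the read-out. D1-expressing Hek293 Trex cells, induced overnight at 30 C, are exposed to compound for 180 s before an EC80 dopamine addition, then read 180 s further.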
# D1 agonist – agonists of human D1 dopamine receptor; activation, % at 2 µM; AID 504660; HEK293 T-REx D1 cells, calcium flux, agonist mode; 360,000 compounds, 1% hits; also: 0% is about no effect
#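 Agonism was scored from calcium flux recorded over 180 s (1 read/s) after pintool compound addition, following a 10-cycle baseline. Cells were inducible force-coupled HEK293 TREx D1, plated overnight at 30 C and loaded with no-wash calcium dye.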
# TRHR enhancer – allosterically enhances the human TRH receptor; P34981; TRHR cells, fluo-8 calcium fluorescence, EC20 TRH enhancement; enhancement, % at 2 µM; 360,000 compounds, 0.66% hits; AID 493056; in the data active = enhancement above about 30%; also: 0% is about no effect
# Target sequence (P34981 whole entry, looked up): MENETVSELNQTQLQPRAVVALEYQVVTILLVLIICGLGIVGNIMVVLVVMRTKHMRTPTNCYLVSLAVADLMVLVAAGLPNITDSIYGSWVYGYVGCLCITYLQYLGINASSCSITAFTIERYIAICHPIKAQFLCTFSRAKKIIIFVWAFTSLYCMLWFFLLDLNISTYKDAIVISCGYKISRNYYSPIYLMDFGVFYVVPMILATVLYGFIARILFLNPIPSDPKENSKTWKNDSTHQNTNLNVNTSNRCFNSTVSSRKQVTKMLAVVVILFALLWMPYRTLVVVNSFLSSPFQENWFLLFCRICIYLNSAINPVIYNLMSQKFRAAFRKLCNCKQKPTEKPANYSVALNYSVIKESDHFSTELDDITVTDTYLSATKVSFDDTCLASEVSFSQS
#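 Enhancer read-out: after compound pinning and an initial kinetic agonist-mode read, an EC20 of TRH (10 nM final) was injected and fluo-8 calcium signal (Ex 480/Em 530) followed at 1 s/cycle for 100 cycles in TRHR-expressing cells.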
# D1 PAM – human D1 dopamine receptor positive modulation | P21728 | HEK293 TREx D1 cells, calcium flux, dopamine EC20 potentiation | potentiation, % at 10 µM | 360,000 compounds, 0.036% hits | AID 504651; in the data active = potentiation above about 30%; also: 0% is about no effect
# TRHR agonist – TRH receptor (human) agonism | AID 493084 | 360,000 compounds, 0.18% hits | TRHR cells, calcium flux fluo-8, FDSS agonist mode | P34981 | activation, % at 2 µM; also: 0% is about no effect
#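 TRHR-expressing cells loaded with fluo-8 calcium dye; 23 nL library compound pin-transferred, kinetic FDSS fluorescence (Ex 480/Em 530) recorded about 180 s for agonist-induced calcium release, before a 10 nM TRH EC20 addition for potentiator mode.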
# Active calls of the source: *; / = not tested or not shown; ! = a repeat was not active. Sampled rows, rich in hits. Any-hit rate of the full collection: about 4.7%. Rule as the data show it, unless noted: active = activation above about 30%; inactive = the rest.
SMILES,D1 antagonist,D1 agonist,TRHR enhancer,D1 PAM,TRHR agonist
COc1cccc(-c2nc3c(C#N)c[nH]n3c2NC2CCCCC2)c1,-37*,3,-10,-2,0
CCn1c(CNc2ccc(Cl)cc2)nnc1SCC(=O)OC1CCCCC1,0,9,-4,-4,0
COc1ccc(NC(=O)c2c(NCc3ccc(C)o3)sc3c2CCCCC3)c(OC)c1,-16,1,-6,-2,0
Cc1cc(C)n2nc(SCC(=O)Nc3cc(Cl)ccc3C)nc2n1,6,-1,-5,-2,0
Cc1ccc(N(Cc2cccs2)C(=O)COc2cccc(C)c2)cc1,-14,11,2,0,1
O=C(Nc1ccc(OCc2cc(=O)n3c4c(sc3n2)CCCC4)cc1)c1cccc(F)c1,-25,0,7,-2,1
CC(C)OC(=O)c1ccccc1C(=O)c1ccc(N)c([N+](=O)[O-])c1,-34*,-1,-4,-5,0
Cc1cc(NC(=O)Nc2ccc(C)c(C)c2)no1,-5,4,2,-6,0
C/C(CC(=O)Nc1cccc(Cl)c1Cl)=N\NC(=O)c1ccccc1C,-43*,3,0,-7,0
COc1cccc(NC(=O)C(C)n2c(=O)cc(C(F)(F)F)c3c(C)nn(C)c32)c1 (stereo not given),-8,3,-1,-5,0
COCCNC(=O)c1ccc(NS(=O)(=O)c2ccc3[nH]c(=O)[nH]c3c2)cc1,0,3,4,-2,0
Cc1[nH]c(=O)[nH]c(=O)c1S(=O)(=O)Nc1cccc(Cl)c1C,-1,-1,8,0,1
Cc1ccc2cc(C#N)c(NCc3ccccc3)nc2c1,-33*,3,8,-4,0
CCC(=O)N1c2ccccc2CC1C(=O)NCCN1CCN(c2ccccc2F)CC1 (stereo not given),-3,-1,-1,-1,0
COc1ccccc1N1CCN(C(=O)CSc2nc(-c3ccc(C(C)C)cc3)no2)CC1,15,6,4,3,0
CCOC(=O)c1c(CN2CCOCC2)oc2ccc(OC)cc12,-45*,2,4,-5,0
Cc1cc(C)nc(Nc2n[nH]c(Cc3ccccc3)n2)n1,5,1,75*,4,18
Cc1ccccc1NC(=O)NCCCN1CCN(c2ccccc2F)CC1,-82*,9,5,-5,0
CCCCOC(=O)c1ccc(NC(=O)/C(C#N)=C/c2ccc(-c3ccccc3)o2)cc1,0,127*,7,7,47*
O=C(O)c1cc(-c2ccc(/C=C3/SC(=S)N(Cc4ccccc4)C3=O)o2)ccc1Cl,4,7,14,-6,-1
COc1cccc(N=Nc2c(C)[nH]n(-c3ccccc3)c2=O)c1,1,3,3,9,0
Cc1ccc(Oc2ccc(NC(=O)c3ccco3)cc2)cc1,-47*,19,4,-11,-2
COc1ccc(C(=O)Nc2cnc3ccccn3c2=O)cc1,-77*!,2,-7,0,0
Cc1ccc(C(=O)NCc2ccco2)cc1[N+](=O)[O-],-37*,0,2,-3,0
COc1ccc(C(=O)NCC2COc3ccccc3O2)cc1S(=O)(=O)N1CCOCC1 (stereo not given),-34*,0,-3,-4,-1
SMILES,D1 antagonist,D1 agonist,TRHR enhancer,D1 PAM,TRHR agonist
COc1cc(/C=C/C(=O)OCC(=O)c2ccc3c(c2)NC(=O)CO3)ccc1OC(F)F,-9,5,0,/,0
Cc1oc(-c2ccc(C(=O)NCc3ccccc3)cc2)nc1CN1CCc2ccccc21,4,0,-5,-1,0
Cc1cccc(NC(=O)NC2CCCc3ccccc32)c1 (stereo not given),-44*,2,-8,0,0
O=C(Nc1cccc([N+](=O)[O-])c1)Nc1ccc2c(c1)OCCO2,-40*,18,16,-7,1
CN(C(=O)c1ccc2c(c1)N(Cc1cccc(Cl)c1)C(=O)c1ccccc1S2(=O)=O)C1CCCCC1,-2,2,-3,2,0
Cc1nc2c(-c3ccccc3)c(C)nn2c(SCC(N)=O)c1Cc1ccccc1,10,-1,34*,-3,0
Cc1c(NS(=O)(=O)c2cccc([N+](=O)[O-])c2)c(=O)n(-c2ccccc2)n1C,2,0,3,-3,0
O=C(COC(=O)c1ccc(S(=O)(=O)N2CCCCC2)cc1)Nc1ccccc1,11,34*,8,/,1
N#C/C(=C\c1cccc(NC(=O)c2ccccc2Cl)c1)C(=O)NCCc1ccccc1,-19,4,35*,-5,1
CCn1c(O)c(N=NC(=O)C2C(=O)NCC2c2ccccc2)c2ccccc21 (stereo not given),-80*,1,-6,-2,-1
O=C(CN1C(=O)CCc2cc(S(=O)(=O)N3CCOCC3)ccc21)NCc1ccc(F)cc1,4,1,0,0,1
COc1ccccc1Cn1c(C2CC(=O)N(c3ccccc3OC)C2)nc2ccccc21 (stereo not given),19,-1,-6,-3,0
Cc1ccc(S(=O)(=O)NCCC(=O)N2CCCCC2)cc1,3,-1,-5,0,0
CN(C(=O)c1ccc(OC2CCN(S(=O)(=O)N(C)C)CC2)cc1)C1CCCCC1,-1,4,-11,-7,1
O=C(Oc1ccc(F)cc1)c1nc(SCc2ccccc2F)ncc1Cl,6,6,-6,0,0
O=C(CSc1oc(-c2ccco2)nc1S(=O)(=O)c1ccc(Cl)cc1)Nc1ccc(F)cc1,2,5,-2,2,2
CCOc1ccccc1NC(=O)Cc1csc(COc2cccc(C)c2)n1,1,68*,-5,1,3
CCCc1cc(C(=O)NNC(=S)NCC)c2ccccc2n1,-15,3,-1,-10,-1
COc1ccc(OC)c(NC(=O)c2ccc(Cl)cc2)c1,-36*,-1,-8,10,0
CCn1cc(C(=O)NCCc2ccc(C)cc2)c(=O)c2cc(S(=O)(=O)N3CCc4ccccc4C3)ccc21,-7,-1,6,3,1
O=C(O)CC(CNS(=O)(=O)c1ccccc1)c1ccccc1 (stereo not given),-33*,-1,-5,-8,1
Cc1ccc(C(C)C)c(OCCSc2nc(-c3ccccc3F)nc3cc(=O)[nH]n23)c1,-12,38*,-15,-6,-1
Cc1cc(-c2ccc(C)c(S(=O)(=O)N(C)c3ccc(C)c(C)c3)c2)on1,-26,9,-7,-5,0
Cc1ccc(-c2nc(CS(=O)(=O)CC(=O)Nc3ccc(Br)cc3F)c(C)o2)cc1,0,4,-1,-4,0

# Bioassay records (PubChem)
